Hits are enriched below; roughly 10% of the tested compounds scored in any of these assays.
Lamin A splicing: qHTS Assay for Modulators of Lamin A Splicing; 200,000 tested, 0.01% active; Potency, µM (series often up to 46.1 µM), most hits filed as inhibitors; HeLa LMNA splicing GFP/RFP minigene ratio, 48 h; active = well fitted inhibition curve with a large enough effect in the signal ratio, with a control signal flat, not every such curve was filed as active; inconclusive = small, poorly fitted or top-dose-only effect, or effect the other way, or a change in a side signal; the % refers to the signal ratio
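S3 HeLa stable clones carrying a lamin A-EGFP splicing minigene plus DsRed2 were seeded at 600 cells/well in Opti-MEM with 2% FBS, pin-dosed and incubated 48 h at 37°C. Acumen cytometry (488 nm) gave the GFP/RFP total-intensity ratio.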
PNC inhibitor: High Content Assay for Compounds that inhibit the Assembly of the Perinucleolar Compartment; AID 2417, 2010; 140,000 tested, 3.1% active; activity change (PNC), negative = inhibition, % at 10 µM; PC3M PTB-GFP, PNC prevalence imaging, 16 h; stronger effect = lower value;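 active = readout at or below -70, meaning at least 70% loss of cells showing the perinucleolar compartment, a nuclear body marking cancer cells; inconclusive = readout between -30 and a set limit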
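Read-out is percentage of cells bearing a perinucleolar compartment, from automated 20x imaging of fixed, Hoechst-stained PC3M PTB-GFP cells. Cells were seeded 4 h, then exposed 16 h to compound (23 nl of library stock) in duplicate plates.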
12-hLO inh: qHTS Assay for Inhibitors of 12-hLO (12-human lipoxygenase); purified 12-hLO, xylenol orange hydroperoxide absorbance; Potency, µM (doses to about 57.1 µM), hits mostly inhibitors; 150,000 tested, 0.12% active; active = well fitted inhibition curve with a large enough effect; inconclusive = small, poorly fitted or top-dose-only effect; also: nearly all actives have a fitted effect of over 55% in size
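Hydroperoxide output read as Fe(III)-xylenol orange absorbance, 573-to-405 nm ratio, after 30 min reaction with 40 uM arachidonic acid. Enzyme: 150 nM purified human 12hLO, 15 min compound preincubation; 25 mM Hepes pH 7.0, room temperature.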
ALDH1A1 block: qHTS Assay for Inhibitors of Aldehyde Dehydrogenase 1 (ALDH1A1); AID 1030, 2008; Potency, µM (top dose mostly 75.3 µM), usual class: inhibitors; Purified ALDH1A1, NADH fluorescence, propionaldehyde substrate; 220,000 tested, 7.3% active
HPGD inh: qHTS Assay for Inhibitors of HPGD (15-Hydroxyprostaglandin Dehydrogenase) | purified HPGD, NADH fluorescence kinetic, PGE2 substrate | Potency, µM, most hits filed as inhibitors | 150,000 tested, 4.3% active | AID 894, 2007 | 15-hydroxyprostaglandin dehydrogenase [NAD(+)] (Homo sapiens), P15428
Target sequence (P15428 whole entry, looked up): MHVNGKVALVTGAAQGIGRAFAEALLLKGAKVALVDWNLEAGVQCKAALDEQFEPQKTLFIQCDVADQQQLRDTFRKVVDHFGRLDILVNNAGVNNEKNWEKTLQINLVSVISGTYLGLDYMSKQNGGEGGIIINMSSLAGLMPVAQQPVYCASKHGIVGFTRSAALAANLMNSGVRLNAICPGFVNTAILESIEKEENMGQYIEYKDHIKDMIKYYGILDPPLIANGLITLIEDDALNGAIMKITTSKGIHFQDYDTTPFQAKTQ
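NADH formation kinetics: reaction with 30 uM PGE2 and 1 mM NAD+ (final), 20 nM enzyme, Tris-HCl pH 8 with Tween 20, after 15 min compound preincubation at room temperature. Fluorescence change, last versus first of five reads.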
Numbers stand for hits; i = inactive; ? = inconclusive; nt = no result given; ! = not active in a repeat; [ ] = remark or other dose. Unless noted, calls follow the shape of the dose curve; as a rule, active = well fitted inhibition curve with a large enough effect (not every such curve was filed as active); inconclusive = small, poorly fitted or top-dose-only effect, or another doubt; inactive = no such curve, though single readings can be large or run the other way.

SMILES	Lamin A splicing	PNC inhibitor	12-hLO inh	ALDH1A1 block	HPGD inh
CCOC(=O)c1ccc(NC(=O)CSc2nc3c(c(=O)n2-c2ccccc2OC)SCC3)cc1	i	?	i	i	i
N[C@H](C(=O)O)C1[C@H](C(=O)O)[C@H]1C(=O)O (some centres not stated)	nt	nt	i	i	i
CCOC(=O)/C=C/C(=O)Nc1ccc(Oc2ccccc2)cc1	?	nt	nt	25µM	nt
O=S(=O)(NCCSc1nc2ccccc2o1)c1ccccc1	i	?	i	?	i
O=S(=O)(c1cccc(C(F)(F)F)c1)N1CCN(C(=S)NCc2ccco2)CC1	i	-108.7	i	i	i
Nc1nc2c(nc(Br)n2C2OC(CO)C(O)C2O)c(=O)[nH]1 (configuration not stated)	i	nt	i	i	i
O=C(NC1CCCCC1)C(c1cccnc1)N(C(=O)c1csnn1)C1CCCC1 (configuration not stated)	i	-100.0	i	i	i
COc1ccc(CNC(=O)C2CCN(S(=O)(=O)c3cc(OC)ccc3OC)CC2)cc1	i	i	i	?	i
CC1CCN(S(=O)(=O)c2cc(C(=O)Nc3ccc(Br)cc3F)n(C)c2)CC1	i	nt	nt	nt	nt
C[N+](C)(C)/N=C\c1ccc(O)c(O)c1	nt	nt	i[11.4 µM]	i[13.5 µM]	i
CCCCC/C=C\C/C=C\C/C=C\C/C=C\CCCCCC(=O)NCC(=O)O	nt	nt	i	i	i
CCCN(CC(=O)Nc1ccc(Cl)cc1Cl)C(=O)/C=C/c1ccco1	?	?	i	0.22µM	i
COc1ccc(CNC(=O)C(c2ccco2)N(Cc2ccccc2)C(=O)Cc2cccs2)cc1 (configuration not stated)	?	i	i	13µM	i
O=C(C1CCCCC1)N1CC(=O)N2CCc3ccccc3[C@@H]2C1	?	nt	i	?	i
CCOC(=O)c1c(NC(=O)C2CCCO2)sc(C(N)=O)c1C (configuration not stated)	i	i	i	?	i
O=C(CN1CCN(CC(=O)Nc2ccccc2Cl)CC1)Nc1ccc2c(c1)OCCO2	i	-100.0	i	7.94µM	i
O=C(O)c1ccc(Sc2nnnn2-c2ccccc2)c([N+](=O)[O-])c1	i	i	i	i	?
CCOc1cc2c(cc1OCC)C(c1ccc(OC)cc1)N(c1ccccc1)C(=O)C2 (configuration not stated)	i	i	i	i	i
CCC(CC)(CC(=O)Nc1cccc(/C=C/c2nc(C3CCC3)cs2)c1)C(=O)O	nt	nt	i	?	?
Cc1ccc(N2C(=O)C3C4C=CC(CNC(=S)Nc5cccc(Cl)c5)(O4)C3C2=O)cc1 (configuration not stated)	?	i	i	1.6µM	i
O=C(Cc1ccccc1)NC(=S)Nc1ccc2oc(-c3ccccc3)nc2c1	i	?	i	22µM	?
COC(=O)C(Cc1cncn1COCc1ccccc1)NC(=O)OC(C)(C)C (configuration not stated)	i	i	i	20µM	i
COCCOC(=O)c1[nH]c2c(c1C)C(=O)C(C(=O)OC)C(C)C2 (configuration not stated)	i	i	i	i	i
COc1ccccc1NC(=O)c1c(NC(=O)CCC(=O)O)sc2c1CCCCC2	nt	nt	nt	22µM	nt
C=CCN(c1ccc(C(=O)N2CCCC2)cc1)S(C)(=O)=O	i	i	i	i	20µM
SMILES	Lamin A splicing	PNC inhibitor	12-hLO inh	ALDH1A1 block	HPGD inh
NC(=O)COC(=O)CSc1ccc2ccccc2c1	i	nt	nt	i	nt
COC(=O)C1=CO[C@@H](O[C@H]2OC(CO)C(O)C(O)C2O)C2C1CC(O)C2C (some centres not stated)	i	nt	i	i	i
COCCOC(=O)c1[nH]c2c(c1C)C(=O)CC(c1ccc(N(C)C)cc1)C2 (configuration not stated)	i	?	i	14µM	i
CN(C)/N=N/c1nc[nH]c1C(N)=O	?	nt	i	?	i
O=C(CCc1ccccc1)NCCSCc1c(F)cccc1Cl	i	?	i	i	5µM
COc1ccc(NC(=O)c2cc3c([nH]c2=O)CC(c2ccccc2)CC3=O)cc1 (configuration not stated)	i	nt	nt	nt	nt
CSc1ccc(/C=C(\C#N)C(=O)NC2CCCCC2)cc1	i	?	i	?	i
Cn1cnc([N+](=O)[O-])c1Sc1nc2ccccc2[nH]1	nt	nt	nt	20µM	nt
COc1cc2cc3c4cc(OC)c(OC)cc4cc[n+]3c(C)c2cc1OC	i	nt	i	?	i
Cc1cccc(Nc2cc(Cl)nc(SCC(=O)O)n2)c1C	nt	nt	i	10µM!	25.1µM!
O=C(NCc1cccnc1)c1sc2cc(Cl)ccc2c1Cl	i	?	i	i	?
COc1ccc(NC(=O)CSc2ccccc2)cc1S(=O)(=O)N1CCCCC1	?	-81	i	i	i
COC(=O)c1cc2c(C)cc3ccc(C)cn3c-2c1C(=O)OC	i	i	i	25µM	i
O=C(NCc1ccccc1)c1cccc(COc2ccc3c(c2)CCC3)c1	i	?	i	i	i
CC1CCN(C(=O)CCc2nc3cc(S(=O)(=O)N(C)C)ccc3n2C)CC1	?	i	i	11.2µM	i
Cc1nn(-c2ccccc2)c2c1C(c1ccc([N+](=O)[O-])cc1)C(C#N)=C(N)O2 (configuration not stated)	nt	nt	nt	14µM	nt
Cc1ccccc1C(=O)Nc1nnc(S(=O)(=O)N2CCc3ccccc32)s1	i	nt	nt	nt	nt
CCCCC(=O)N/N=C/c1ccc(N2CCOCC2)c([N+](=O)[O-])c1	i	i	i	11µM	i
CC(=O)Nc1nc(-c2ccccc2)ns1	i	-100	i	i	i
COc1ccc(-c2nc(CCNC(=O)c3c(F)cccc3Cl)cs2)cc1	i	nt	nt	nt	nt
COc1ccccc1C1Nc2cccc3cccc(c23)N1	i	i	i	?	?
COc1cc(SC)ccc1C(=O)Nc1nccs1	i	nt	nt	i	nt
Cc1ccc(OCc2nnc(NC(=O)c3ccco3)s2)c(C)c1	i	-107.1	i	i	i
CCN(CC)CC(=O)NCc1cc(-c2ccc(OC)cc2)no1	i	i	i	i	1.3µM
C=CCOc1c(Cl)cc(CNc2ccc(N(C)C)cc2)cc1OC	?	?	?	2µM	?
Cc1nnc(SCc2ccccc2)[nH]c1=O	nt	nt	nt	7.1µM	nt
CCOc1ccc(N2C(=O)CC(N(Cc3ccco3)C(C)=O)C2=O)cc1 (configuration not stated)	nt	nt	nt	20µM	nt
O=C(c1cc(-c2cccs2)on1)N1CCc2ccccc2C1	?	i	i	i	12.6µM
COc1ccc(NC(=O)N2CCc3c(sc4c3CCCC4)C2c2ccc(F)cc2)cc1 (configuration not stated)	i	nt	nt	nt	nt
